Shown are actives, neighbours in structure and some others; about 14% of the full set was active somewhere.
Pf growth 96h = inhibits malaria parasite growth, 96 h; P. falciparum luciferase reporter growth, 96 h; Potency, µM (top dose mostly 28.7 µM), for the others: at the top dose activity change, negative = inhibition, most hits filed as inhibitors; 6.9% of 320,000 active; note: potency is the fitted concentration of half-maximal effect
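Two-generation exposure (96 h) targets delayed-death phenotype. Reporter parasites carrying integrated firefly luciferase, in red cells at 2% hematocrit and 0.05% parasitemia final, kept at 37 C, 5% CO2; luminescence loss indicates inhibition.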
Sm TGR block = S. mansoni TGR enzyme inhibition; purified TGR, DTNB reduction, TNB absorbance 405 nm; Potency, µM (highest dose often 114 µM), for the others: at the top dose activity change, negative = inhibition, usual class: inhibitors; 3% of 360,000 active; note: potency is the fitted concentration of half-maximal effect; nearly all actives have a fitted effect of over 60% in size
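Kinetic colorimetric format: TGR-catalysed, NADPH-driven DTNB reduction monitored via TNB absorbance. Enzyme dispensed at 20 nM; compound exposure 15 min at room temperature before reaction start.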
Pf growth 48h = P. falciparum growth inhibition at 48 hours (one generation); P. falciparum luciferase growth in erythrocytes, 48 h; Potency, µM (top dose mostly 28.7 µM), inactives show top-dose activity change, negative = inhibition, hits mostly inhibitors; 5.9% of 310,000 active; note: potency is the fitted concentration of half-maximal effect
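Parasite viability was followed by luminescence of a genomically integrated firefly luciferase. Cultures held 0.1% parasitemia at 2% hematocrit (final), incubated under 5% CO2 at 37 C.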
Giardia FBPA inh = Giardia lamblia aldolase inhibition; A8B2U2; purified Giardia FBPA; Potency, µM (highest dose often 59.6 µM), for the others: at the highest dose activity, negative = inhibition, hits mostly inhibitors; 0.71% of 290,000 active; AID 2451; note: potency is the fitted concentration of half-maximal effect; nearly all actives have a fitted effect of over 55% in size
Target sequence (A8B2U2 whole entry, looked up): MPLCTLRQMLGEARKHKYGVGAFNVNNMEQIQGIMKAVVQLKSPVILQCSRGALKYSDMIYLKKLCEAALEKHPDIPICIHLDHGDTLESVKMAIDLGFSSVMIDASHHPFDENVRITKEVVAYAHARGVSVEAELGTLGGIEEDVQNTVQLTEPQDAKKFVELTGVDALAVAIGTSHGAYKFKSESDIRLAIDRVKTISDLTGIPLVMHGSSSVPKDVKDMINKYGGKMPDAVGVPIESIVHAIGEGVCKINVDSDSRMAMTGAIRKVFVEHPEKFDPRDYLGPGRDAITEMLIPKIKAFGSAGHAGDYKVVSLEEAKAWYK
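Giardia FBPA (40 nM reagent) was preincubated 10 min at RT with compound (up to 57.5 uM final), then substrate plus GAPDH/TPI/NAD/arsenate coupling system with diaphorase/resazurin was added; resorufin fluorescence (525/598 nm) was read after 20 min.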
HCMV antiviral = human cytomegalovirus inhibition | 4.5% of 410,000 active | HFF cells, HCMV-luciferase reporter, 72 h; stronger effect = lower value | AID 1259415 | activity change, negative = inhibition, % at 57.5 µM; in the data active = activity change below about -60%; inconclusive = no clear call, values can overlap the other calls; inactive = above about -39%
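Luciferase read-out from HCMV-luciferase-infected HFFs (MOI 1 PFU/cell) 72 h post infection at 37C; compounds added after 16 h cell attachment; activity normalized between buffer-only basal and Salinomycin (10uM) inhibitor controls.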
An asterisk follows results filed as active; ? = inconclusive; . = no result shown; [ ] = dose if it differs, or a comment. Unless noted, calls come from the whole dose curve; as a rule, active = well fitted curve in the direction sought with a large enough effect; inconclusive = small, poorly fitted or top-dose-only effect, or another doubt; inactive = no such curve, though single readings can be large; an effect the other way counts as inactive or inconclusive. % is set by controls: 0 for no effect and ±100 for the full control effect.

SMILES	Pf growth 96h	Sm TGR block	Pf growth 48h	Giardia FBPA inh	HCMV antiviral
CCOc1cc(/C=C2/SC(=Nc3ccccc3)N(Cc3cccnc3)C2=O)ccc1OCC#N	2.1µM*	5%	?	-4%	-60*
COC(=O)CN1C(=O)[C@@H]2[C@H](C1=O)[C@@H]1CC(C(=O)OC)=C[C@@H](C(=O)OC)C3C1=C(C(=O)C31CCCCC1)[C@@H]2C (some centres undefined)	.	.	.	3%	.
CC(Oc1ccc(O)cc1)(P(=O)(O)O)P(=O)(O)O	.	.	.	-17%	.
CCOc1cccc(N(C(=O)C2COc3ccccc3O2)C(C(=O)NC2CCCCC2)c2ccc(O)cc2)c1 (centres undefined)	57%	-5%	13µM*	4%	118
CCCCCNC(=O)C(c1ccc(OC)cc1)n1c(=O)c(-c2cc3ccccc3[nH]2)nc2ccccc21 (centres undefined)	.	.	.	.	14
c1ccc(-c2nc(NCCCN3CCOCC3)c3ccccc3n2)cc1	.	-16%	?	3%	76
CCn1c(CC2C(=O)N(C)c3ccc(Br)cc32)nc2ccccc2c1=O (centres undefined)	.	0%	.	.	58
Cc1nc(C(C)NC(=O)CCc2nnc(-c3ccsc3)o2)cs1 (centres undefined)	?	-2%	-8%	1%	-14
Cc1ccc(NC2=C(N3CCCCC3)C(=O)c3ccccc3C2=O)cc1	0.074µM*	13µM*	0.17µM*	?	-103*
Cc1ccc(/C=C(\NC(=O)c2ccccc2)C(=O)NC(Cc2ccccc2)C(=O)O)cc1 (centres undefined)	0.52µM*	-1%	1%	4%	-20
CS(=O)(=O)N1Cc2ccccc2CC1C(=O)OCC(=O)NCCc1ccc(S(N)(=O)=O)cc1 (centres undefined)	.	.	.	.	-28
Cc1cc(=O)c(C(=O)O)nn1-c1cccc(C(F)(F)F)c1	25%	-4%	23%	-3%	29
COc1ccc(NC2=C(c3ccccc3)C(=O)c3ccccc32)cc1Cl	.	-4%	.	.	-6
COc1cc2c3c(c1)C(C)=CC(C)(C)N3C(=O)C2=O	33%	4%	-11%	-9%	-85*
Cc1ccc(OC(=O)N(C)C[C@H]2OCc3cn(nn3)CCCC(=O)N([C@@H](C)CO)C[C@@H]2C)cc1	.	.	.	.	4
O=C(CSCc1ccc(Cl)cc1)N/N=C/c1ccccc1	.	3%	-2%	18µM*	-21
Cc1nnc2sc(SCC(=O)N3CCC(C)CC3)nn2c1=O	3.7µM*	1%	?	.	38
COc1ccc(CNC(=O)O[C@H]2CC[C@@]34CCCN3C(=O)CCC[C@H]4[C@H]2Cc2ccccc2)cc1	.	.	.	.	7
NC(Cc1ccc(C(F)(F)F)cc1)c1csc(Nc2nncc3ccccc23)n1 (centres undefined)	.	.	.	.	-104*
CCOc1ccccc1C(=O)N/N=C/c1ccoc1	?	-10%	-1%	.	2
COC(=O)C(Nc1cc(OC)ccc1OC)(c1ccccc1)C(Nc1cc(OC)ccc1OC)c1ccc(C(F)(F)F)cc1 (centres undefined)	.	.	.	.	-32
COc1ccc(-n2c(C)cc(C(=O)COC(=O)Cn3cnc4ccccc43)c2C)cc1	48%	3%	13µM*	-9%	?
Cc1ccnc(NC(c2ccncc2)c2c(C)[nH]c3ccccc23)c1 (centres undefined)	?	2µM*	-2%	-5%	-21
N#Cc1ccc2c(c1)C[C@]1(c3ccsc3)Oc3c(c(=O)oc4ccc(F)cc34)C2O1	73%[5.75 µM]	?	1.5µM*	-23%[12.9 µM]	.
CCC(C)OC(=O)C[N+](C)(C)CCOC1CC2CCC1(C)C2(C)C (centres undefined)	36%	.	0.93µM*	7%	?
SMILES	Pf growth 96h	Sm TGR block	Pf growth 48h	Giardia FBPA inh	HCMV antiviral
Cc1ccc(C(=O)CC(=O)c2ccccc2)cc1	3.7µM*	-9%	45%	-23%	61
CCC(Oc1ccc(F)cc1)C(=O)Nc1nc(-c2ccc(F)cc2)ns1 (centres undefined)	.	42%	.	.	-98*
FC(F)Sc1ccc(NC(=S)NCC2CCCCC2)cc1	-105%	1%	.	1%	-97*
O=C(NCC1CCCO1)c1nc2c(nnn2Cc2ccccc2Cl)c(=O)[nH]1 (centres undefined)	13µM*	-2%	-24%	2%	-36
CN(C(=O)c1cccc(NC(=O)Cc2ccc(NC(=O)C3CCN(C(=O)C4CC4)CC3)cc2)c1)C1CCC1	.	.	.	.	-6
Cc1ccc(CNC(=O)c2ccc(N3CCC4(CC3)CC(c3cccc(Br)c3)=NO4)c(NC(=O)c3ccc(Br)cc3)c2)cc1	.	.	.	.	2
CCOc1ccc(C(=O)OCC(=O)NC2CCCCCCC2)cc1	41%	0%	28%	.	10
CN1C(=O)c2ccccc2Sc2ccc(NC(=O)N3CCN(c4ccccc4)CC3)cc21	.	-30%	.	.	-76*
O=C(CCn1nnnc1CN1CCOCC1)N1CCC(c2cccc(Cl)c2)C1 (centres undefined)	?	?	1%	.	1
CC(=O)OCC(=O)[C@]1(O)C(C)CC2C3CCC4=CC(=O)C=C[C@@]4(C)[C@]3(F)C(O)C[C@@]21C (some centres undefined)	.	.	.	10%	.
COc1cc(-c2nn3c(-c4ccco4)nnc3s2)cc(OC)c1OC	?	-1%	28%	1%	.
Cc1ncc(CO)c(/C=N/NC(=O)c2ccc(O)cc2)c1O	?	-3%	2.1µM*	?	3
O=C(CCCn1c(=S)[nH]c2cc3c(cc2c1=O)OCO3)N1CCN(c2ccccc2F)CC1	?	2%	7%	0%	44
CC1CCCCN1S(=O)(=O)c1ccc(C(=O)Nc2ccccc2-c2nc3ccccc3s2)cc1 (centres undefined)	-2%	1%	30%	6%	30
COc1cc(/C=C(/C#N)C(=O)NCCCc2ccccc2)ccc1OCC(=O)O	?	-4%	14%	-9%	20
COc1cccc(N2CCN(c3ncnc4c3nc3n4CCCCC3)CC2)c1	.	-1%	.	.	-99*
Cc1cc[n+](-c2ccccc2)c2ccccc12	1.7µM*	?	12µM*	-5%	-40
COC(=O)C(Cc1c[nH]c2ccccc12)NC(C)=O (centres undefined)	4.1µM*	0%	-6%	3%	-1
CSc1nc(SCC(N)=O)c2c3c(sc2n1)CN(C)CC3	0.59µM*	-30%	3.3µM*	-24%	-33
Cc1ccc(Cl)cc1N1CCN(C(=O)c2ccc3c(c2)CCN3S(C)(=O)=O)CC1	-39%	0%	?	.	-66*
COc1cc(-c2cccs2)cc(=O)c2c(C)oc(C)c12	12µM*	40µM*	?	?	?
O=C(c1ccco1)N1CCC(c2nc3c(nnn3Cc3ccc(F)cc3)c(=O)[nH]2)CC1	16%	-12%	?	1%	17
CC(C(=O)NCc1ccco1)n1ccc2cc(S(=O)(=O)N3CCCCC3)ccc21 (centres undefined)	?	0%	?	-7%	?

Screening results from PubChem.
